# Bioassay records (PubChem BioAssay)
# An excerpt weighted towards active compounds, which were near 11% of everything screened.
# IMPase cell inh: qHTS Assay for Identifying the Cell-Membrane Permeable IMPase Inhibitors. Inositol monophosphatase 1 (Rattus norvegicus), P97697. CHO-M1 cells, IP1 accumulation, HTRF TR-FRET ratio. inhibition (IP1 accumulation), % at 46.1 µM. 120,000 tested, under 10 active. AID 901, 2007; active = well fitted curve in the direction sought with a large enough effect in the signal ratio, not every such curve was filed as active; inconclusive = small, poorly fitted or top-dose-only effect, or a change in a side signal; inactive = no such curve, though single readings can be large or run the other way; the % refers to the signal ratio;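 note: cells stimulated with carbachol in lithium chloride buffer; higher means more IMPase inhibition seen as more IP1 and lower FRET ratio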
# Target sequence (P97697 whole entry, looked up): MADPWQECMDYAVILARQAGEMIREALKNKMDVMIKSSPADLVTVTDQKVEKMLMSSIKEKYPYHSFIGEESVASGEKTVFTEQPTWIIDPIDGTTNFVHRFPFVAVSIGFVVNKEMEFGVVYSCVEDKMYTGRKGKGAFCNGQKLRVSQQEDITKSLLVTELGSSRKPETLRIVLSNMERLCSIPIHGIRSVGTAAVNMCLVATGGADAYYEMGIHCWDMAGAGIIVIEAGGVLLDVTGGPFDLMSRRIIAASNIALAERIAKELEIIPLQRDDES
#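 CHO-M1 cells (CHO stably expressing M1 receptor), compound up to 46 uM final, stimulated with carbachol (50 uM as added) in buffer with 50mM LiCl, pH 7.4, 30 min at 37C. Cytosolic IP1 read by TR-FRET; AC50 from Hill fits.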
# PNC inhibitor: High Content Assay for Compounds that inhibit the Assembly of the Perinucleolar Compartment; PC3M PTB-GFP, PNC prevalence imaging, 16 h; stronger effect = lower value; activity change (PNC), negative = inhibition, % at 10 µM; hit rate 3.1% among 140,000;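 active = readout at or below -70, meaning at least 70% loss of cells showing the perinucleolar compartment, a nuclear body marking cancer cells; inconclusive = readout between -30 and a set limit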
#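 PC3M cells stably expressing PTB-GFP, 750–1000 cells/well, treated 16 h at 37 °C with compound (23 nl of library stock), in duplicate. After paraformaldehyde fixation and Hoechst stain, imaged at 20x; PNC prevalence scored by image analysis.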
# IMPase Li cell: qHTS Assay for Identifying the Cell-Membrane Permeable IMPase Inhibitors: Potentiation with Lithium; CHO-M1 cells, IP1 TR-FRET (IP-One), carbachol + lithium; Potency, µM (doses to about 59.4 µM), most hits filed as inhibitors; hit rate 0.35% among 210,000; AID 1457, 2008; active = well fitted curve in the direction sought with a large enough effect; inconclusive = small, poorly fitted or top-dose-only effect, or another doubt; inactive = no such curve, though single readings can be large; an effect the other way counts as inactive or inconclusive;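 note: IP1 builds up when IMPase is blocked and the TR-FRET signal falls; nearly all actives have a fitted effect of over 50% in size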
#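 CHO-M1, 2000 cells/well, 16–30 h culture; cpd + low Li+, 30 min 37C; lysis with d2-IP1/Eu-anti-IP1 Ab, 10 min RT; TR-FRET 665/620 ratio and 620 channel; AC50 via Hill.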
# NPSR antag: qHTS Assay for Antagonists of the Neuropeptide S Receptor: cAMP Signal Transduction | Q6W5P4 | CHO-NPSR cells, cAMP TR-FRET, antagonist mode | Potency, µM (series often up to 38.3 µM), hits mostly inhibitors | hit rate 1% among 220,000 | AID 1461, 2008; active = well fitted curve in the direction sought with a large enough effect; inconclusive = small, poorly fitted or top-dose-only effect, or another doubt; inactive = no such curve, though single readings can be large; an effect the other way counts as inactive or inconclusive; note: nearly all actives have a fitted effect of over 50% in size
# HPGD inh: qHTS Assay for Inhibitors of HPGD (15-Hydroxyprostaglandin Dehydrogenase). Potency, µM, usual class: inhibitors. hit rate 4.3% among 150,000. AID 894, 2007. purified HPGD, NADH fluorescence kinetic, PGE2 substrate. 15-hydroxyprostaglandin dehydrogenase [NAD(+)] (Homo sapiens), P15428
# Target sequence (P15428 whole entry, looked up): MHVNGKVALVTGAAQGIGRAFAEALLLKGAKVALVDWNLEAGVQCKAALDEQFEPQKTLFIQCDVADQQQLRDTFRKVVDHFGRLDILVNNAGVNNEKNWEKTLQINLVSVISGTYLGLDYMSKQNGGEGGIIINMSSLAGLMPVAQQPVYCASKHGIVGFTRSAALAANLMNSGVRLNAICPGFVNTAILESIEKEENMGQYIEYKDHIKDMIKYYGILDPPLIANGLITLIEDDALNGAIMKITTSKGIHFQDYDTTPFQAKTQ
#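 NADH formation kinetics: reaction with 30 uM PGE2 and 1 mM NAD+ (final), 20 nM enzyme, Tris-HCl pH 8 with Tween 20, after 15 min compound preincubation at room temperature. Fluorescence change, last versus first of five reads.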
# ALDH1A1 block: qHTS Assay for Inhibitors of Aldehyde Dehydrogenase 1 (ALDH1A1); Aldehyde dehydrogenase 1A1 (Homo sapiens), P00352; Purified ALDH1A1, NADH fluorescence, propionaldehyde substrate; Potency, µM (series often up to 75.3 µM), usual class: inhibitors; hit rate 7.3% among 220,000; AID 1030, 2008
# Numbers stand for hits; 0 = inactive; ? = inconclusive; - = no result given; [ ] = remark or other dose. Unless noted, calls come from the whole dose curve; as a rule, active = well fitted inhibition curve with a large enough effect (not every such curve was filed as active); inconclusive = small, poorly fitted or top-dose-only effect, or another doubt; inactive = no such curve, though single readings can be large or run the other way.
SMILES,IMPase cell inh,PNC inhibitor,IMPase Li cell,NPSR antag,HPGD inh,ALDH1A1 block
O=C(CCc1c[nH]c2ccccc12)NCC(=O)Nc1ccc(F)c(F)c1F,-,-,0,0,-,0
Cc1ccc(OCC(O)Cn2c(N3CCOCC3)nc3c2c(=O)[nH]c(=O)n3C)cc1 (configuration not stated),0,-94,-,0,-,0
O=C(Nc1cc2c3c(c1)C1CCCC1CN3CC1CCCC21)c1ccccc1 (configuration not stated),0,0,0,0,?,?
Cc1nc2ncnn2c(N2CCN(C(=O)Cc3cccs3)CC2)c1C,0,0,0,0,0,7.9µM
COC(=O)c1sc(S(=O)(=O)NCC(=O)O)c(C(=O)OC)c1C,-,-,0,0,-,0
COc1ccc(C2Nc3ccccc3C(=O)N2c2ccc(C)cc2)cc1Cn1cc([N+](=O)[O-])cn1 (configuration not stated),0,0,0,0,0,28.2µM
CC1(C)CC(C(CC(=O)Nc2nccs2)c2ccccc2)CCO1 (configuration not stated),0,0,0,0,0,?
CCn1c(SCC(=O)Nc2nc3c(s2)CCCC3)nnc1-c1ccccc1,0,?,0,0,0,?
Cc1cc(C)n(-c2ccc(C(=O)OCC(=O)N(CC(C)C)C3CCS(=O)(=O)C3)cc2)n1 (configuration not stated),0,?,0,0,0,0
CCC(Sc1ncccc1C(=O)Oc1cccc([N+](=O)[O-])c1)C(=O)Nc1ccccc1OC (configuration not stated),0,0,0,0,0,?
CCCCC(=O)NC(=S)Nc1cc(C(=O)O)ccc1Cl,0,0,0,0,0,0
Nc1cc(-c2ccccc2)nn1S(=O)(=O)c1ccc(Br)cc1,0,0,0,0,0,15.8µM
O=C(CSc1nc2ccccc2c(=O)n1CCC(=O)N1CCCCC1)NCc1ccccc1,0,?,0,0,0,8.9µM
CCOC(=O)OCC1OC(C#Cc2ccccc2)C=CC1OC(=O)OCC (configuration not stated),-,-,-,-,-,3.5µM
COc1cccc(OCCNS(=O)(=O)c2cccc([N+](=O)[O-])c2)c1,-,-,0,0,-,?
COc1ccc(OC)c(CNC(=O)Cc2c(C(=O)O)[nH]c3ccccc23)c1,0,0,0,0,0,0
O=C(NCc1ccccc1)C1CCN(S(=O)(=O)c2cc([N+](=O)[O-])ccc2Cl)CC1,-,0,0,0,0,25µM
CCOCCCNC(=O)c1ccc(CS(=O)(=O)Cc2cccc(C)c2)o1,0,0,0,0,0,0
O=C(CN1CCN(c2ccc(O)cc2)CC1)Nc1ccc(SC(F)F)cc1,-,0,0,0,0,8.9µM
O=C(CCc1nc2ccccc2c(=O)[nH]1)N1CCN(C/C=C/c2ccccc2)CC1,0,0,0,0,0,?
O=C(COC(=O)c1ccc([N+](=O)[O-])o1)Nc1nc2ccccc2s1,-,-,-,0,-,32µM
O=C(O)/C=C\C(=O)Nc1ccc(N2CCN(c3ccc(Cl)c(Cl)c3)CC2)cc1,-,-,0,?,-,6.31µM
O=C(COc1ccc(Br)cc1)Nc1cc(S(=O)(=O)N2CCCCC2)ccc1N1CCCCC1,-,0,0,0,0,0
CCOC(=O)C1=C(C)NC2=C(C(=O)OC2)C1c1ccccc1 (configuration not stated),-,-,0,0,-,?
COC1=C(Nc2ccccc2)C(=O)c2ccccc2C1=O,-,?,0,0,10µM,2.24µM
SMILES,IMPase cell inh,PNC inhibitor,IMPase Li cell,NPSR antag,HPGD inh,ALDH1A1 block
COc1ccccc1NC(=O)c1ccc(-n2cccn2)c([N+](=O)[O-])c1,-,-,0,0,-,25µM
CCc1ccn2cc(-c3cc(-c4ccccc4)no3)nc2c1,-,-,-,0[7.67 µM],-,-
COc1ccc(C(=O)NC(=S)Nc2cccnc2)cc1[N+](=O)[O-],-,-,0,0,-,22µM
Cc1cccc(-n2ncc3c(NCc4ccco4)ncnc32)c1,0[0.0738 µM],0,0,0,?,?
Cc1nc(CN2CCC(c3ccccc3)CC2)cc(=O)[nH]1,-,-,0,0,-,0
CCOC(=O)CN1C(=O)C(O)(c2c(C)[nH]c3ccccc23)c2ccccc21 (configuration not stated),0,0,0,0,0,0.28µM
Cc1cc(C)c(Nc2cc(S(=O)(=O)O)c(N)c3c2C(=O)c2ccccc2C3=O)c(C)c1,?,0,0,5µM,?,25µM
CCC(CC)COC(=O)C(C#N)c1nc2ccccc2nc1N1CCOCC1 (configuration not stated),0,?,0,?,0,10µM
CCCCC1=CC2=CC(=O)C(C)(OC(=O)CC)C(=O)C2=CN1CCOC (configuration not stated),-,-,0,0,0,0[13.5 µM]
CCc1nnc(NC(=O)CSc2nnc(-c3cccnc3)n2CC)s1,0,-104,0,0,0,0
O=C(COC(=O)c1ccc([N+](=O)[O-])s1)NCc1ccccc1,0,0,-,0,-,?
Nc1nc(SCC(=O)N2CCc3ccccc32)[nH]c(=O)c1-c1ccccc1,0,-107,0,0,0,?
COC(=O)[C@@]1(Cc2ccc(OC)cc2)[C@H]2c3cc(C(=O)N(C)C)n(Cc4ccc(O)c(OC)c4)c3C[C@H]2CN1C(=O)c1ccccc1,-,-,0,-,0,0
CCOC(=O)N1CCN(C(=O)Cn2c(C)cc3ccccc3c2=O)CC1,0,0,0,0,0,0
Cc1nnc(Sc2cc(C(=O)NCCCOC(C)C)c3ccccc3n2)s1,-,-,-,0,-,-
Cc1ccc(NC(=O)CCSc2nnnn2-c2ccc3c(c2)OCO3)cc1C,0,0,0,0,0,13µM
Cc1ccc(CNC(=O)C2CCN(S(=O)(=O)c3c(C)noc3/C=C/c3ccco3)CC2)cc1,0,0,0,0,0,?
